Only some compounds are listed: those with a hit (about 4.9% of all), similar ones and a draw of the others.
CSC inhib: cancer stem cell inhibition. cancer stem cell-like cells viability, luminescence. inhibition, % at 7.5 µM. hit rate 1.1% among 300,000. AID 2717; in the data active means inhibition above about 75%; inconclusive means no clear call, values can overlap the other calls; tested in HMLE shEcad cells
PP1 counter: blocks human PP1-alpha phosphatase, a PP5 counter-screen; P62136; purified PP1alpha, OMFP fluorescence; inhibition, % at 6.7 µM; hit rate 0.9% among 320,000; AID 2235;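 active means inhibition above the mean inhibition of all tested compounds plus 3 SD, computed separately for each screening campaign, cut at about 15% in these data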
Mdm2 MdmX PPI: human Mdm2/MdmX binding inhibition; inhibition, % at 8 µM; SaOS-2 split-luciferase Mdm2/MdmX complementation, luminescence; hit rate 3% among 330,000; O15151+Q00987;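 active means inhibition of at least 50% at 8 µM in the primary screen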
Target sequence (O15151 whole entry, looked up): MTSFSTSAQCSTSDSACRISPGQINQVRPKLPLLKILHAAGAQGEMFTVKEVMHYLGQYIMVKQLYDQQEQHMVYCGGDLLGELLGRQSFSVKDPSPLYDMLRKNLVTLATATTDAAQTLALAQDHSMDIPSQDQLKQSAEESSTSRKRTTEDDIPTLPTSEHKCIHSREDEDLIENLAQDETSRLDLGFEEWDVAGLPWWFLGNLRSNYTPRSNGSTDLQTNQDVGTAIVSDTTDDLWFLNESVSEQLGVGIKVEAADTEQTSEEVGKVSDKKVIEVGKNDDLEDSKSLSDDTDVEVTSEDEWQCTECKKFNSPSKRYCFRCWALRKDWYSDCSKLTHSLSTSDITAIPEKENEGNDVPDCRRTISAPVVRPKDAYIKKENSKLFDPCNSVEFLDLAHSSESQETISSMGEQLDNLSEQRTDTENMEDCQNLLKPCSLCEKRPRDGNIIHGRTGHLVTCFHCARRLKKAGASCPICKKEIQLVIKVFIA
Target sequence (Q00987 whole entry, looked up): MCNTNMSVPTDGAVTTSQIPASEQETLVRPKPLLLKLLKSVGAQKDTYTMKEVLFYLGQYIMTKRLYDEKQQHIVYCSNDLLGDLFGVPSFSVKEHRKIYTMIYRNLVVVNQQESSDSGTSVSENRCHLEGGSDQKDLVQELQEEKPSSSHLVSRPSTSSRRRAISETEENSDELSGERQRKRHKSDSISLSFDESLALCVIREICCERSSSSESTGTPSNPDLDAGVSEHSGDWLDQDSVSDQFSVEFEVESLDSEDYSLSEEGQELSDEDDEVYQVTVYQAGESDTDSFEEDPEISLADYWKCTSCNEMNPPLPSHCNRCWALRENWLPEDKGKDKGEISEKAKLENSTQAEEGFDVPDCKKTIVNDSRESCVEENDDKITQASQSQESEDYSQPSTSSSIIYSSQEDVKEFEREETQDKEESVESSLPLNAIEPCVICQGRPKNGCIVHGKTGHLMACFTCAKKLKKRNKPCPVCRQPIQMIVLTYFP
PP5 primary: blocks human protein phosphatase 5 activity. P53041. purified PP5c, OMFP substrate fluorescence. inhibition, % at 6.7 µM. hit rate 0.18% among 320,000;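 active means inhibition above the campaign's mean inhibition across all tested compounds plus 3 SD, cut at about 9.5% in these data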
Calb FLC: C. albicans growth modulation with fluconazole. hit rate 0.57% among 300,000. AID 1979. growth inhibition, % (no concentration beside the values). C. albicans CaCi-2 (fluconazole-resistant clinical isolate) + fluconazole, Alamar Blue growth, 48 h;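 active means growth inhibition above about 58% in most replicates, limit read from the data, passing the limit was not always enough; inconclusive means exactly half the replicates above a set limit; inactive means most replicates below a set limit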;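 further: all wells also contain fluconazole at 8 µg/ml as a sub-toxic cotreatment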
Beta cell apopt: beta cell apoptosis inhibition; INS-1E cytokine-induced death, ATP luminescence, 48 h; percent of positive-control rescue, neutral wells zero; hit rate 0.8% among 300,000; protection from apoptosis, % (concentration not given with the values);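 active means Every replicate reaches about 75%, or at least half do and their mean reaches it too, limit read from the data; inconclusive means At least half of replicates reach the limit but their mean does not; inactive means Under half of replicates reach the limit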;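 further: higher means more ATP so stronger rescue from cytokine killing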
Mdm2-MdmX conf: confirmation of human Mdm2/MdmX interaction inhibitors; shares compounds with Mdm2 MdmX PPI; inhibition, % at 8 µM; Mdm2-MdmX binding, luminescent assay; hit rate 55% among 10,000; in the data active means inhibition above about 40%
FLuc counter: counter-screen for Mdm2/MdmX inhibitors: full-length luciferase; inhibition, % at 8 µM; AID 504607; SaOS-2 full-length luciferase counterscreen, luminescence; hit rate 77% among 6,200; shares compounds with Mdm2 MdmX PPI;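 active means mean inhibition at 8 µM reaching about 37%, which flags the compound as non-specific, limit read from the data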;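 further: p53-null SaOS-2 cells with luciferase driven by a doxycycline-inducible promoter; compound on cells about two nights before reading with doxycycline added after day one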
Large screens that a line does not name were inactive (follow-up assays come after a bar, where shown); ! = not confirmed by another sample.

CC1=CC(=O)c2ccccc2C1=O	none (no result: Calb FLC)
C=CCn1c(COc2ccccc2F)nnc1SCC(=O)Nc1cc2oc3ccccc3c2cc1OC	Mdm2 MdmX PPI 54 | Mdm2-MdmX conf inactive
Cc1ccnc(NC(=O)Cc2ccc(-c3ccccc3)cc2)c1	Mdm2 MdmX PPI 91 | Mdm2-MdmX conf 94 | FLuc counter 145
O=C(C[n+]1ccc(CCSc2ccc(F)cc2)cc1)c1ccccc1	none
CC1CCC(NC(=O)c2cccc(S(=O)(=O)NCc3ccccc3)c2)CC1 (stereo not drawn)	none
CC1CCCC(NC(=O)COC(=O)CCC(=O)c2ccc(F)cc2)C1C (stereo not drawn)	none (no result: PP1 counter, PP5 primary, Calb FLC)
Cc1cc(N2CCN(C)CC2)ccc1NC(=O)c1cccc(S(=O)(=O)N2CCc3ccccc3C2)c1	Mdm2 MdmX PPI 96.1 | Mdm2-MdmX conf inactive | FLuc counter 73.0
O=C(O)CCCCCN1C(=O)C(O)=C(C(=O)/C=C/c2ccccc2)C1c1ccccc1[N+](=O)[O-] (stereo not drawn)	none
CC(=O)Oc1ccc(N(C(C)=O)S(=O)(=O)c2ccc(C)cc2)c2ccccc12	none
COc1ccc2oc(C(=O)Nc3nc(-c4ccccn4)cs3)c(C)c2c1	Mdm2 MdmX PPI 60 | Mdm2-MdmX conf 59 | FLuc counter 69
COc1cc(NS(=O)(=O)c2ccc(C)cc2)c2ncccc2c1	Mdm2 MdmX PPI 89.1, Calb FLC inconclusive | Mdm2-MdmX conf 98.5 | FLuc counter inactive
C/C(=N\NC(=O)CNC(=O)c1ccccc1F)c1ccco1	none
Cc1ccc(C(=O)CN2C(=O)c3ccccc3S2(=O)=O)cc1	Mdm2 MdmX PPI 98 | Mdm2-MdmX conf 96 | FLuc counter inactive
COC(=O)c1ccc(C(=O)NC2CCCc3c2cnn3-c2ccc(C)c(C)c2)cc1 (stereo not drawn)	Mdm2 MdmX PPI 60 | Mdm2-MdmX conf 72 | FLuc counter 59
CC(/C=N/NC(=O)c1nnn(-c2nonc2N)c1CN1CCCCC1)=C\c1ccccc1	none
O=C(Cn1cnc([N+](=O)[O-])c1)NC1CCCC1	none
CCc1ccc(NC(=S)N2CCCC(C(F)(F)F)C2)cc1 (stereo not drawn)	none
COc1cc(-c2nc(-c3ccccc3)c(-c3cccs3)[nH]2)cc(OC)c1OC	CSC inhib 78.0, Mdm2 MdmX PPI 76.0 | Mdm2-MdmX conf 40.0 | FLuc counter 100.2
CCN1C(=O)[C@H]2[C@@H](c3ccc(-c4ccc(Cl)c(Cl)c4)cc3)N[C@@](Cc3ccccc3)(C(=O)OC)[C@H]2C1=O	Mdm2 MdmX PPI 57 | Mdm2-MdmX conf inactive
Cc1nnc2c(NCCc3ccccc3)nc3ccccc3n12	Mdm2 MdmX PPI 57.2 | Mdm2-MdmX conf inactive
O=[N+]([O-])c1ccc2nc(-[n+]3c(-c4ccccc4)cc(-c4ccccc4)cc3-c3ccccc3)[nH]c2c1	Mdm2 MdmX PPI 80.9 | Mdm2-MdmX conf 61.9 | FLuc counter 56.7
COC(=O)c1c(NC(=O)Cc2ccccc2)sc2c1CCN(C(C)C)C2	none
CC(C)CCCN1C(N(C)C)=NC[C@@H]1C	none (no result: Calb FLC)
COc1ccccc1CCC(=O)Nc1ccc2c(c1)CN(Cc1ccc(CO)o1)CC2	none
COc1cccc(-n2nnnc2SCC(=O)Nc2ccc(NC(C)=O)cc2)c1	none (no result: Calb FLC)
CC(C)(C)n1nc(-c2ccc(Cl)cc2)c2c(N)ncnc21	Mdm2 MdmX PPI 81 | Mdm2-MdmX conf 63 | FLuc counter 38
O=C(N/N=C/c1c[nH]c2ccc(Br)cc12)c1ccc2c(c1)OCO2	none (no result: CSC inhib, Beta cell apopt)
O=C(COc1ncnc2ccccc12)NCC1CCCO1 (stereo not drawn)	none
CC#CC[N+](C)(C)CCCCCCCCCCCC	Mdm2 MdmX PPI 87.3, Calb FLC 100.8, Beta cell apopt 104.2 | Mdm2-MdmX conf 64.3 | FLuc counter inactive
COc1ccc(-c2csc3nc(C)nc(N4CCCCC4)c23)cc1OC	Mdm2 MdmX PPI 65 | Mdm2-MdmX conf inactive
CC(=O)NNC(=O)CN1C(=O)/C(=C/c2ccccc2)SC1=S	none
Cc1ccc(Nc2nc3nonc3[nH]c2=O)cc1Cl	Mdm2 MdmX PPI 76.0 | Mdm2-MdmX conf 80.1 | FLuc counter 72.0
COc1cccc(-n2nnnc2S(C)(=O)=O)c1	Mdm2 MdmX PPI 79, Calb FLC 105 | Mdm2-MdmX conf 100 | FLuc counter inactive
Clc1cccc(Cl)c1Cn1cnc2c(N3CCCCCC3)ncnc21	Mdm2 MdmX PPI 78.5 | Mdm2-MdmX conf inactive
NS(=O)(=O)c1ccc(CCNc2nc3c(-c4cccc(F)c4)nnn3c3ccccc23)cc1	Mdm2 MdmX PPI 67.1 | Mdm2-MdmX conf inactive

Bioassay records deposited in PubChem BioAssay by several laboratories.
